SW480 rerep = A quantitative high throughput screen for small molecules that induce DNA re-replication in SW480 colon adenocarcinoma cells | SW480 DNA re-replication, Hoechst DNA content imaging, 48 h | Potency, µM (series often up to 46.1 µM), for inactives: top-dose re-replication activation, hits mostly activators | hit rate 1.8% among 340,000 | AID 624297, 2012; note: % of control where 0% means no effect; nearly all actives have a fitted effect of over 55% in size
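Image-based DNA-content assay: after two days of treatment, nuclei were labelled with the DNA dye Hoechst and imaged, and hits were compounds raising the count of nuclei showing high fluorescence intensity.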
ELG1 genotoxic = qHTS screen for small molecules that induce genotoxicity in human embryonic kidney (HEK293T) cells expressing luciferase-tagged ELG1; HEK293T ELG1-luciferase reporter, luminescence, 16 h; Potency, µM (top dose mostly 46 µM), for inactives: at the top dose activity change, positive = activation, hits mostly activators; hit rate 1.3% among 330,000; note: % of control where 0% means no effect; nearly all actives have a fitted effect of over 60% in size
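Cells (2,000/well) expressing the ELG1-luciferase fusion are dosed by pin tool and kept 16 hr at 37 °C, 5% CO2. Signal comes from ONE-Glo luciferase reagent after 30 min at room temperature.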
A-T KAP1 phos = qHTS Assay for Identifying a Potential Treatment of Ataxia-Telangiectasia; F2112 A-T fibroblasts, KAP-1 phosphorylation AlphaLISA; neocarzinostatin DNA damage 30 min before lysis; Potency, µM (highest dose often 57.5 µM), for the others: top-dose activation, most hits filed as activators; hit rate 0.19% among 320,000; AID 485349, 2010; note: % of control where 0% means no effect; nearly all actives have a fitted effect of over 45% in size
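hTERT-immortalized A-T patient fibroblasts (F2112), 500 cells/well in OPTI-MEM, 1% FBS, got compounds for 60 min, then NCS for 30 min at 37C. Lysates were then assayed for phospho-KAP-1 by AlphaLISA (anti-pKAP1 donor, anti-KAP1 acceptor beads), 6 hr at 25C.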
p53 reactivation = qHTS assay for re-activators of p53 using a Luc reporter. H1299 p53-A138V BP100-luciferase reporter, luminescence, 24 h. Potency, µM (highest dose often 92.2 µM), for the others: at the top dose activity change, positive = activation, actives largely listed as activators. hit rate 0.063% among 320,000. AID 504706, 2011; note: % of control where 0% means no effect; nearly all actives have a fitted effect of over 45% in size
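p53-null H1299 cells stably carrying temperature-sensitive p53-A138V and a BP100-luciferase reporter were pinned with compounds (4-point, 1:5 series) and held 24 hrs at 37 deg C. Luminescence was read 10 min after detection reagent.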
MCF10A rereplic = A quantitative high throughput screen for small molecules that induce DNA re-replication in MCF 10a normal breast cells; MCF 10A DNA re-replication, Hoechst nuclear intensity, 48 h; Potency, µM (titrated, usually from 46.1 µM), without a hit: at the top dose activity, positive = re-replication, most hits filed as activators; hit rate 2.9% among 350,000; AID 624296, 2012; note: % of control where 0% means no effect; nearly all actives have a fitted effect of over 50% in size
ELG1 repair inh = qHTS screen for small molecules that inhibit ELG1-dependent DNA repair in human embryonic kidney (HEK293T) cells expressing luciferase-tagged ELG1; HEK293T ELG1-luciferase reporter, luminescence, 16 h; DNA damage induced by 5-fluorouridine; hit rate 2.3% among 330,000; Potency, µM (series often up to 46.1 µM), without a hit: at the top dose activity change, negative = inhibition, usual class: inhibitors; note: % is set by controls: 0 for no effect and ±100 for the full control effect; nearly all actives have a fitted effect of over 55% in size
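5-Fluorouridine DNA damage + compound/DMSO, 2,000 cells/well, 16 h, 37 °C/5% CO2. ONE-Glo, 30 min RT, luminescence. Readout = decrease in reporter signal.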
* marks the source's active call; other numbers are inactive results; ? = inconclusive; . = no result given; [ ] = dose if it differs, or a comment. In the library only some 7.1% were active in any assay of this set; here they are far more common. Calls come from the whole dose curve; as a rule, active = well fitted curve in the direction sought with a large enough effect; inconclusive = small, poorly fitted or top-dose-only effect, or another doubt; inactive = no such curve, though single readings can be large; an effect the other way counts as inactive or inconclusive. Potency is the fitted concentration of half-maximal effect.

SMILES | SW480 rerep | ELG1 genotoxic | A-T KAP1 phos | p53 reactivation | MCF10A rereplic | ELG1 repair inh
Cc1noc(C)c1CSCC(=O)Nc1ccc(C#N)c(Cl)c1 | -22% | -3% | 1% | -7% | 5% | -27%
C[C@H]1COC(=O)[C@@H](Cc2ccc(F)cc2)CC/C=C/C[C@@H](CC(=O)N(CCO)Cc2ccccc2)C(=O)N1 | -11% | -7% | -2% | -3% | 1% | ?
CC1CCN(C(=O)c2ncn(C)c2C(=O)N2CCC(C)CC2)CC1 | -5% | 3% | -3% | 0% | 5% | ?
CN(CC=CCN(C)P(=S)(N1CC1)N1CC1)P(=S)(N1CC1)N1CC1 | ? | . | . | . | 13µM* | .
CCn1c(O)c(C(=O)CC2NCCc3ccccc32)c(=O)n(CC)c1=S (stereo unspecified) | 2% | -4% | -9% | 1% | 21µM* | ?
C=C(C=O)CC1CC(O)[C@]2(C)OC3CC4OC5C[C@]6(C)O[C@]7(C)CCC8OC9C[C@]%10(C)OC%11C(C)=CC(=O)OC%11CC%10OC9C[C@@H](C)C8OC7CC6O[C@]5(C)CC5OC5C4OC3CC2O1 (stereo partly specified) | 5.8µM* | -17% | -8% | -13% | 4.6µM* | 4.1µM*
Cc1ccccc1C(=O)N1Cc2cnnn2-c2ccccc2C1C#N (stereo unspecified) | -20%[9.22 µM] | . | . | . | -1% | .
CC1OC(OC2CCC3(C)C(CCC4C3CC(O)C3(C)C(C5=CC(=O)OC5)CCC43O)C2)CC(O)C1OC1CC(O)C(OC2CC(O)C(OC3OC(CO)C(O)C(O)C3O)C(C)O2)C(C)O1 (stereo unspecified) | ? | . | . | . | 6% | .
CCS(=O)(=O)N1CCN(C2CCC(C)CC2)CC1 (stereo unspecified) | ? | -5% | 4% | 21% | 5% | 0%
CC(=O)OC1CC(OC2C(O)CC(OC3C(O)CC(OC4CCC5(C)C(CCC6C5CCC5(C)C(C7=CC(=O)OC7)CCC65O)C4)OC3C)OC2C)OC(C)C1OC1OC(CO)C(O)C(O)C1O (stereo unspecified) | 0.92µM* | . | . | . | 15% | .
CCCC(c1nnnn1Cc1cccs1)N1CCN(c2nc3ccccc3s2)CC1 (stereo unspecified) | -3%[9.22 µM] | -18% | 11% | -1% | 17% | 23µM*
O=c1c2ccccc2nc(-c2cccs2)n1-c1ccccc1 | -4% | -6% | -2% | 1% | 19% | -2%
CCOP(=O)(OCC)O/C(=C/Cl)c1ccc(Cl)cc1Cl | 3% | . | . | . | 12% | .
COc1cc(C(=O)N/N=C/C23CC[C@@H](O)CC2(O)CC[C@@H]2[C@@H]3CCC3(C)C(C4=CC(=O)OC4)CCC23O)ccc1O (stereo partly specified) | -12% | -6% | -5% | 9% | ? | -14%
C1=NCCc2c1[nH]c1ccccc21 | 4.1µM* | . | . | . | 16µM* | .
O=C(NCc1ccccc1)C(=O)NCC1OCCN1S(=O)(=O)c1ccc([N+](=O)[O-])cc1 (stereo unspecified) | -1% | -2% | 1% | 0% | 1% | ?
C=C(CO)CC1CC(O)[C@]2(C)OC3CC4OC5C[C@]6(C)O[C@]7(C)CCC8OC9C[C@]%10(C)OC%11C(C)=CC(=O)OC%11CC%10OC9C[C@@H](C)C8OC7CC6O[C@]5(C)C/C=C\C4OC3CC2O1 (stereo partly specified) | -2% | -11% | -10% | 4% | -5% | -20%
O=C(CN1C(=O)COc2ccccc21)N1CCC2(CC1)OCCO2 | 2% | 0% | 6% | ? | 1% | 9%
CCc1ccc2c(c1)Sc1ccccc1CC2N1CCN(C)CC1 (stereo unspecified) | 26µM* | . | . | . | ? | .
COc1cc(/C=N/Nc2ccc(S(N)(=O)=O)cc2)cc(OC)c1OC | -2% | 4% | -18% | 0% | ? | -5%
Cc1cccc(N2CCN(C(=O)c3ccc(CNc4c(N5CCC(C)CC5)c(=O)c4=O)cc3)CC2)c1C | 5% | -10% | 3% | -1% | -9% | ?
O=c1[nH]c(=O)n(Cl)c(=O)n1Cl | 0% | . | . | . | 1% | .
CC(=O)OCC(=O)[C@@H]1CC[C@H]2[C@H]3CC[C@H]4C[C@@H](O)CC[C@]4(C)[C@@H]3C(=O)C[C@@]12C | -1%[20.6 µM] | . | . | . | 2%[20.6 µM] | .
CO[C@@H](COC(N)=O)C1=C(N2CC2)C(=O)C(C)=C(N2CC2)C1=O | ? | . | . | . | 4.7µM* | .
COc1cc(/C=C(/C)[N+](=O)[O-])ccc1OCc1ccccc1Cl | 3.3µM* | -16% | -3% | -26% | 3.7µM* | ?
SMILES | SW480 rerep | ELG1 genotoxic | A-T KAP1 phos | p53 reactivation | MCF10A rereplic | ELG1 repair inh
COC1CC(OC2CCC3(C)C(CCC4C3CCC3(C)C(C5=CC(=O)OC5)C(OC(C)=O)CC43O)C2)OC(C)C1OC1OC(COC2OC(CO)C(O)C(O)C2O)C(O)C(O)C1O (stereo unspecified) | . | -11% | 59% | -1% | . | 2.9µM*
C[C@@H]1C[C@@H]([C@H](O)CC2CC(=O)NC(=O)C2)C(=O)[C@@H](C)C1 | -9% | -5% | 9% | ? | ? | 0.29µM*
O=C(CSc1ccccc1)N1CCC2(CC1)OCCO2 | -5% | 10µM* | 4% | ? | 5% | ?
CCC(=NCc1ccc2c(c1)OCO2)c1c(O)n(C)c(=O)n(C)c1=O | -4% | -17% | 8% | -6% | 11% | 15µM*
CC(=O)OC1C[C@H](O[C@@H]2C(O)C[C@H](O[C@@H]3C(O)C[C@@H](OC4CC[C@]5(C)C(CCC6C5CC(O)[C@@]5(C)C(C7=CC(=O)OC7)CC[C@@]65O)C4)OC3C)OC2C)O[C@H](C)[C@H]1O[C@H]1OC(CO)C(O)C(O)C1O (stereo partly specified) | ? | . | . | . | 0.12µM* | .
Cc1[nH]c2ccccc2c1C1=CCNCC1 | -9% | -6% | . | -10% | 23% | ?
